Growth data for 19 compounds are collected here from PubChem BioAssay (NCI).

What all share (assay): NCI-60 one-dose screen, 48 h (100 = growth as untreated, 0 = no growth, -100 = all killed)
Details in all cases: 10 µM unless noted

The subject of assay [1] is OVCAR-8 ovarian.
Assay [2] has as its system OVCAR-5 ovarian.
Assay [3] deals with OVCAR-4 ovarian.
Assay [4] concerns SK-OV-3 ovarian.
Assay [5] relates to IGROV1 ovarian.
Assay [6] deals with OVCAR-3 ovarian.
The subject of assay [7] is HS 578T breast.
Assay [8] relates to NCI/ADR-RES ovarian.
Assay [9] has as its system T-47D breast.

About 83,000 compounds went through this panel and 20% of them were active in at least one assay; those are over-represented in the sample as a whole.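 Compound tested at a single concentration for 48 hours in 96-well plates; a percent growth value below 10 was scored as active.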 Values without a mark were called inactive. Active and inactive are the calls of the source.

In the case of `NS(=O)(=O)c1ccc(N2Cc3cc(Cl)ccc3OC3=C2C(=O)N(CC2CCCCC2)C3=O)cc1`, the growth in assay [1] is -71.9% (active); in assay [2], -88.7% (active); in assay [3], -95.3% (active); in assay [4], 60%; in [5], -47.6% (active); in assay [6], -89.6% (active). Moreover, the growth is 14.5% in [7], 4.6% (active) in [8] and -55.3% (active) in assay [9].
As to `C=C(C)[C@@H]1CC[C@]2(C(=O)OCCOCCOCC[P+](c3ccccc3)(c3ccccc3)c3ccccc3)CC[C@]3(C)[C@H](CC[C@@H]4[C@@]5(C)CC[C@H](C)C(C)(C)[C@@H]5CC[C@]43C)[C@@H]12`, the growth was -81.3% (active) in [1]; -72.2% (active) in assay [2]; -85.6% (active) in assay [3]; -96.9% (active) in assay [4]; -70.5% (active) in [5]; -91.7% (active) in assay [6]. Further, the growth is -39.2% (active) in assay [7], -59.8% (active) in assay [8] and -68.5% (active) in assay [9].
As to `CCCCn1c(=O)c(/C=C/C(=O)/C=C/c2ccc(OC)cc2)cc2cc(Cl)ccc21`, the growth is 5.24% (active) in assay [1]; 94.9% in [2]; 42.9% in assay [3]; 59.1% in [5]; 19.5% in assay [6]; 90.9% in assay [7]. The growth in assay [8] was 42.5%; in [9], 69.6%.
Take `COC(=O)/C=C/c1cc(OC)c2c(c1)[C@@H](C(=O)OC)[C@H](c1ccc(OC)c(OC)c1)O2`: the growth in [1] was 30.8%; in assay [2], 77%; in assay [3], 42.6%; in assay [4], 66.8%; in assay [5] it was 43.2%; in [6], -15.8% (active). Besides, the growth in assay [7] is 37.5%; in assay [8], 16.6%; in assay [9], 33.1%.
Take `CCN1CCN(c2ccc(NC(=O)Nc3nc4ccc(-c5ccccc5OC)cc4s3)cc2)CC1`: the growth is -52.5% (active) in assay [1]; -76.1% (active) in [3]; -12.5% (active) in [4]; -71.3% (active) in [5]; -90.5% (active) in assay [6]; -23.2% (active) in [7]. Moreover, the growth in [8] is -67.3% (active); in [9], -45.4% (active).
As to `CSc1cccc(NC(=O)Nc2nc3c(C)cccc3s2)c1`, the growth in assay [1] is 93.9%; in assay [2] it was 117%; in assay [3], 85%; in assay [4] it was 97.1%; in [5], 90.2%; in [6], 117%. The figures for the growth in [7], in assay [8] and in assay [9] were 87.7%, 91.5% and 95%, respectively.
`C=C1C(=O)O[C@H]2[C@H]1CC/C(COC(=O)N1CCC[C@H]1C(=O)Nc1ccc(OC)c(C(N)=O)c1O)=C\CC[C@@]1(C)O[C@@H]21`: the growth in assay [1] is 44.4%; in assay [2] it was 68.5%; in [3], 52%; in assay [4], 88.8%; in assay [5] it was 14.7%; in assay [6] it was 4.49% (active). Besides, the growth was 71.8% in [7], 106% in assay [8] and 29.8% in assay [9].
Turning to `COc1cc(C2=N/C(=C\c3cc4ccccc4nc3Oc3ccccc3)C(=O)N2C(=N)N)cc(OC)c1OC`, the growth in assay [1] was 33.2%; in [2] it was 80.7%; in [3], 24.3%; in assay [4], 44.2%; in [5] it was 82.1%; in assay [6], 76.7%. The growth in assay [7] was 33.7%; in assay [8], 52.6%; in assay [9], 49%.
Turning to `CC1(C)CC[C@]2(c3nnc(-c4ccncc4)o3)CC[C@]3(C)C(=CC[C@@H]4[C@@]5(C)CCC(=O)C(C)(C)[C@@H]5CC[C@]43C)[C@@H]2C1`, the growth is 81.1% in assay [1]; 99.9% in assay [2]; 89.2% in assay [3]; 104% in assay [4]; 93.2% in assay [5]; 80.8% in assay [6]. Also, the growth in assay [7] was 98.6%; in assay [8], 97.2%; in assay [9], 65.9%.
As to `COc1ccc2[nH]c(=O)c(/C=C/C(=O)/C=C/c3ccc(O)c(OC)c3)cc2c1`, the growth was 1.42% (active) in assay [1]; 59.4% in assay [2]; 64.3% in [3]; 56.5% in [4]; 2.67% (active) in assay [5]; -11.2% (active) in assay [6]. Also, the growth in [7] is 25.5%; in assay [8], 47.9%; in assay [9], 26%.
On to `COc1ccc(C(=O)c2cc(OC)c(OC)c(OC)c2)cc1OC(=O)C(Cl)(Cl)Cl`, for which the growth in assay [1] was 2.55% (active); in assay [2], 63.8%; in assay [3], 59.7%; in [4], 8.13% (active); in assay [5], 15.9%; in [6] it was -13.5% (active). For the same compound, the growth in assay [7] is 38.9%; in assay [8], 9.28% (active); in [9], 63%.
Take `COC(=O)c1nc(-c2ccccc2)oc1S(=O)(=O)n1nc(C)cc1N`: the growth in assay [1] was 95.3%; in assay [2], 103%; in assay [3], 104%; in assay [4], 106%; in [5], 61%; in assay [6], 20.4%. Further, the growth was 93.6% in assay [7], 101% in assay [8] and 22.5% in assay [9].
In the case of `Cc1ccc(SC2c3ccc(C)cc3Oc3nc(N)c(C#N)c(N)c32)cc1` (centres undefined), the growth in assay [1] is 95%; in [2] it was 121%; in assay [3], 74.8%; in [4], 102%; in assay [5], 25.9%; in assay [6], 55.2%. The growth in assay [7] is 96.2%; in [8], 92.1%; in [9], 16.8%.
With `CC[C@]12C=CCN3CC[C@@]4(c5ccc(OC)cc5N(C)[C@H]4[C@@](O)(C(=O)OC)[C@@H]1OC(=O)CCC(=O)O[C@H]1CC[C@H]4[C@@H]5CC[C@H]6CC(=O)CC[C@]6(C)[C@H]5CC[C@]14C)[C@@H]32`, the growth is 25.7% in assay [1]; 34.6% in assay [2]; 36.6% in assay [3]; 35.3% in [4]; 28.6% in [5]; 23.8% in [6]. For the same compound, the figures for the growth in assay [7], in assay [8] and in [9] were 43.4%, 25.4% and 8.78% (active), respectively.
Take `O=Cc1[nH]c(Sc2ccccc2)c2ccccc12`: the growth in assay [1] is 68.6%; in assay [2], 87.4%; in assay [3] it was 58.3%; in [4] it was 83.5%; in [5] it was 88.2%; in assay [6] it was 50.4%. Further, the growth in assay [7] was 64.9%; in assay [8], 69.7%; in assay [9] it was 44.1%.
In the case of `O=c1cc(/C=N\Nc2nc(-c3ccc(Cl)cc3Cl)cs2)c2cc(Cl)ccc2o1`, the growth in assay [1] was 99.7%; in assay [2], 96.9%; in assay [3] it was 85.3%; in [4] it was 81.8%; in assay [5] it was 79.8%; in assay [6], 101%. The growth is 101% in [7], 98.1% in [8] and 69.7% in assay [9].
On to `C#CCN1C(=O)c2ccccc2N(CC#C)C12CCN(Cc1cn(CC(=O)Nc3ccccc3C(N)=O)nn1)CC2`, for which the growth in assay [1] was 100%; in assay [2] it was 89.2%; in [3], 89%; in assay [4], 106%; in assay [5], 82.4%; in assay [6], 84.4%. In addition, the growth is 91.8% in [7], 80.5% in assay [8] and 77% in assay [9].
In the case of `CC(C)(C)c1ccc2oc(=O)n(SC(Cl)(Cl)Cl)c2c1`, the growth in [1] was 111%; in assay [2], 105%; in assay [3], 106%; in assay [4] it was 102%; in assay [5], 111%; in [6] it was 106%. Besides, the growth is 119% in assay [7], 100% in assay [8] and 93.4% in [9].
With `CCOC(=O)c1c(C)nc2c(c1N)/C(=C/c1ccccn1)C(=O)N2Cc1ccccc1`, the growth in [1] is -7.26% (active); in [2], 64.1%; in [3], 47.8%; in assay [4], 65.9%; in assay [5], -10.6% (active); in assay [6], -19% (active). Further, the values for the growth in assay [7], in assay [8] and in assay [9] were 33.2%, -3.17% (active) and 9.22% (active), respectively.
